Measured values reported in the supplement of paper PMC11732987, “Enantioselective OTUD7B fragment discovery through chemoproteomics screening and high-throughput optimisation” (Communications Chemistry, 2025).

Key:
Assay in all cases: log2 ratio of Biotin-Ahx-Ub-VS probe labelling (fragment/DMSO); higher = less target engagement (more negative = stronger competition), active = hit call of the paper (q ≤ 0.05, log2 ratio ≤ -1)
Details in all cases: compound concentration: 200 uM; treatment time: 3 h
[1] = molecular target: T1, USP19 (UniProt O94966)
T1 sequence (whole entry): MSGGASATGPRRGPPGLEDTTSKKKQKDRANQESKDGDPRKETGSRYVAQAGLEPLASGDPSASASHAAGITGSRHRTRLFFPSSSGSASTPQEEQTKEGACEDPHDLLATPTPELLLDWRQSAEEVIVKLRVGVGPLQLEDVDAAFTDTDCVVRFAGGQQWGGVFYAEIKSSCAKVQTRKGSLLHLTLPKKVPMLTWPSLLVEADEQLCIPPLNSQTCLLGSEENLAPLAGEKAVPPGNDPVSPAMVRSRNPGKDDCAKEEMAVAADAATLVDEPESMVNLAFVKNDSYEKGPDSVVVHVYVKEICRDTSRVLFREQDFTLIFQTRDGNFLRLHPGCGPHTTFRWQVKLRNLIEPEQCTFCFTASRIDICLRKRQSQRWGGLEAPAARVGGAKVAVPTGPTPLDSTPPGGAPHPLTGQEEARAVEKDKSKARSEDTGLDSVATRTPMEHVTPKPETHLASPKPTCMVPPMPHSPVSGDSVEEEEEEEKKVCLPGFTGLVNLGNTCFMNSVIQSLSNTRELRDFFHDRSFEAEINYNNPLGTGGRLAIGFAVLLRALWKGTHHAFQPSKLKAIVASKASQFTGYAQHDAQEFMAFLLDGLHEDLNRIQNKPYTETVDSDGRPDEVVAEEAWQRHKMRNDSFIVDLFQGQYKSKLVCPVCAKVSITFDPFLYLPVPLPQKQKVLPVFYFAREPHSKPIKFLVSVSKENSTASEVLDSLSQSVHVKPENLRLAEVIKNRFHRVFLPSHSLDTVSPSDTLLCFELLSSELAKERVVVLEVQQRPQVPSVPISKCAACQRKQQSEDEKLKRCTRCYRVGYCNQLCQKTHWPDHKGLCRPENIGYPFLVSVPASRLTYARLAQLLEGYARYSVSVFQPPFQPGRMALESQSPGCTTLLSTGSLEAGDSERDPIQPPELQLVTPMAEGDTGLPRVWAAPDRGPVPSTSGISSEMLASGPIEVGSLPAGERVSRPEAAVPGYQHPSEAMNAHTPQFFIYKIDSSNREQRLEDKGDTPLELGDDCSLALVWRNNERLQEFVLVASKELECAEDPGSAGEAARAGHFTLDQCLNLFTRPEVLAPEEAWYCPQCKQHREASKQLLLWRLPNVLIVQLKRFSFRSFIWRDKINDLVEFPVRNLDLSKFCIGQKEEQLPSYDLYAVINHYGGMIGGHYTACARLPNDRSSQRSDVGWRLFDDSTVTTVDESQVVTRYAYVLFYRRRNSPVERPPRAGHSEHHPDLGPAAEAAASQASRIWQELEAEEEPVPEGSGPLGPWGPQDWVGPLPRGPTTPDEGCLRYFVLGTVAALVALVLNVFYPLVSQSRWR
Method in brief: (§1)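 Labelled DUBs from HEK293T lysate were NeutrAvidin-enriched, digested with LysC and trypsin, and run by diaPASEF LC-MS/MS. Before that, each 495 µg sample in Tris/CHAPS/IGEPAL buffer with protease inhibitors was treated in triplicate with fragment at 200 µM or vehicle for 3 h, then with Biotin-Ahx-Ub-VS at 0.5 µM final for 1 h. Values are average log2 ratios of fragment over vehicle by unpaired t-test, based on global-median-normalised Spectronaut label-free quantities from proteins with ≥2 unique peptides.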

[2] = molecular target: T2, USP22 (UniProt Q9UPT9)
T2 sequence (whole entry): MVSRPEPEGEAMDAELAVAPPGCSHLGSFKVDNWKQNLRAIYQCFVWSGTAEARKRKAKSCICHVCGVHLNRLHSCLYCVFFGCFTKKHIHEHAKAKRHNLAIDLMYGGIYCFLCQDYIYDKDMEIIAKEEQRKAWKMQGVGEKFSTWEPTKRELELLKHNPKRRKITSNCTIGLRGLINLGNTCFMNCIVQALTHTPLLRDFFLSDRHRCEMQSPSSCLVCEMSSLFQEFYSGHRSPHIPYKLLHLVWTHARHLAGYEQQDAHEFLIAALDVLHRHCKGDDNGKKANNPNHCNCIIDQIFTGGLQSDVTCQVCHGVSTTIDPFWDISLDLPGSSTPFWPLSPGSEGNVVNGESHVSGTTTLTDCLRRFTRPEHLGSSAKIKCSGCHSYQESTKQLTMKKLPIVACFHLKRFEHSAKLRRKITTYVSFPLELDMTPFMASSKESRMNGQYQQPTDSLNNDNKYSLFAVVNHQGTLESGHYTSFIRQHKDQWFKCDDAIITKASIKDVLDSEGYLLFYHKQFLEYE
Method in brief: as §1

[3] = molecular target: USP24 (UniProt Q9UPU5)
Method in brief: as §1

[4] = molecular target: T3, USP25 (UniProt Q9UHP3)
T3 sequence (whole entry): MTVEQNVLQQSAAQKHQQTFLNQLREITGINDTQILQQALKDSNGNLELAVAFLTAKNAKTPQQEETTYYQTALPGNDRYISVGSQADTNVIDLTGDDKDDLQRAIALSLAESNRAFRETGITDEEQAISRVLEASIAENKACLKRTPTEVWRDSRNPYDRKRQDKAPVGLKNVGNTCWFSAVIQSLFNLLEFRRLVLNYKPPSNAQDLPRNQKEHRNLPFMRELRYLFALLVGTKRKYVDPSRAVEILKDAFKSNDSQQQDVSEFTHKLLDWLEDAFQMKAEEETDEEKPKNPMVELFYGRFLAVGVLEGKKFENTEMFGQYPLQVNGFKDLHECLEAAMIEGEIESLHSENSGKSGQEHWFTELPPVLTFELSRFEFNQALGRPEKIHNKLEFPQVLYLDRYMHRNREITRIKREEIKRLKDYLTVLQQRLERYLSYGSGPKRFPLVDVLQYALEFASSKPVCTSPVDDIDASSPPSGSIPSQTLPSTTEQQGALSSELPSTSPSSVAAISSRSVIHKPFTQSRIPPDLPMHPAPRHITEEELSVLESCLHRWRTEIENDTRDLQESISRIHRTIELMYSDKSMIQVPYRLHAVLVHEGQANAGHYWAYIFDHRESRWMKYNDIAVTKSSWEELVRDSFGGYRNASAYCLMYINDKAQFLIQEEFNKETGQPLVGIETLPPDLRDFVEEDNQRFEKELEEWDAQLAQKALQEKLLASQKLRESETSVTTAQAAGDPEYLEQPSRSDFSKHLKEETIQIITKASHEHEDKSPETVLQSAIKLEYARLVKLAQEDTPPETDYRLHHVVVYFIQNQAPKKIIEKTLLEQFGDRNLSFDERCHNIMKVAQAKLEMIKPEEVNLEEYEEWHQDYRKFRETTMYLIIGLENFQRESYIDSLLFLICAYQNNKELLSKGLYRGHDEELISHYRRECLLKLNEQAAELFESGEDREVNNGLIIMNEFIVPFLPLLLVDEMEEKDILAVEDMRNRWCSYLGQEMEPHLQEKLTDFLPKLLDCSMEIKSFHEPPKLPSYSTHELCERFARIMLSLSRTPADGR
Method in brief: as §1

[5] = molecular target: T4, USP28 (UniProt Q96RU2)
T4 sequence (whole entry): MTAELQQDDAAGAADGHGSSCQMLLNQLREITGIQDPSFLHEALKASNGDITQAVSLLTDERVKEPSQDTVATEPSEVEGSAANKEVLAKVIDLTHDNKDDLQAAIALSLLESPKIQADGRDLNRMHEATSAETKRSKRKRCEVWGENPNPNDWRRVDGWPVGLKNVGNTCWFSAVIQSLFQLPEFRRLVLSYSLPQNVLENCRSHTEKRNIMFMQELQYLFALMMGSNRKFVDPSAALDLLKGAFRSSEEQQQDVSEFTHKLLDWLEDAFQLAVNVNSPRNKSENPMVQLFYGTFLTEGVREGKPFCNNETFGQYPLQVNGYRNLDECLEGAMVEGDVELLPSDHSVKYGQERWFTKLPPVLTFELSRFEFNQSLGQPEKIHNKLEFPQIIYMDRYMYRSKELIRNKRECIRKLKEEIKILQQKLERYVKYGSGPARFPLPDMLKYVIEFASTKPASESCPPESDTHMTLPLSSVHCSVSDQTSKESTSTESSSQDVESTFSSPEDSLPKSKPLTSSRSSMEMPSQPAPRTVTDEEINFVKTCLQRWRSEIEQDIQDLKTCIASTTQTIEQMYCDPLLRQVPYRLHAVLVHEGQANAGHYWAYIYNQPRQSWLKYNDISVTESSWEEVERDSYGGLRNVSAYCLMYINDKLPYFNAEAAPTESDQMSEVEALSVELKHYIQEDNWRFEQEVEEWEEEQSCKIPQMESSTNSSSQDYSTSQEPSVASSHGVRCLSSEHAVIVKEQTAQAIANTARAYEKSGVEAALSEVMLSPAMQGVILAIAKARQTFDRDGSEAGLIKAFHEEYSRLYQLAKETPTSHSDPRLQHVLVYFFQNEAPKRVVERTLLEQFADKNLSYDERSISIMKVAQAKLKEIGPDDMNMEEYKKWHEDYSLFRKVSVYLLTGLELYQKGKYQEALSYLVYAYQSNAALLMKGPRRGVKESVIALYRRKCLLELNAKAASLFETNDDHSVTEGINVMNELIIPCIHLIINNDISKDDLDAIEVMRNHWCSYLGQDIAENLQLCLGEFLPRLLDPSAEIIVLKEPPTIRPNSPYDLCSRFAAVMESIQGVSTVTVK
Method in brief: as §1

Measured: log2 ratio of Biotin-Ahx-Ub-VS probe labelling

Chain of USP24 (Q9UPU5 whole entry): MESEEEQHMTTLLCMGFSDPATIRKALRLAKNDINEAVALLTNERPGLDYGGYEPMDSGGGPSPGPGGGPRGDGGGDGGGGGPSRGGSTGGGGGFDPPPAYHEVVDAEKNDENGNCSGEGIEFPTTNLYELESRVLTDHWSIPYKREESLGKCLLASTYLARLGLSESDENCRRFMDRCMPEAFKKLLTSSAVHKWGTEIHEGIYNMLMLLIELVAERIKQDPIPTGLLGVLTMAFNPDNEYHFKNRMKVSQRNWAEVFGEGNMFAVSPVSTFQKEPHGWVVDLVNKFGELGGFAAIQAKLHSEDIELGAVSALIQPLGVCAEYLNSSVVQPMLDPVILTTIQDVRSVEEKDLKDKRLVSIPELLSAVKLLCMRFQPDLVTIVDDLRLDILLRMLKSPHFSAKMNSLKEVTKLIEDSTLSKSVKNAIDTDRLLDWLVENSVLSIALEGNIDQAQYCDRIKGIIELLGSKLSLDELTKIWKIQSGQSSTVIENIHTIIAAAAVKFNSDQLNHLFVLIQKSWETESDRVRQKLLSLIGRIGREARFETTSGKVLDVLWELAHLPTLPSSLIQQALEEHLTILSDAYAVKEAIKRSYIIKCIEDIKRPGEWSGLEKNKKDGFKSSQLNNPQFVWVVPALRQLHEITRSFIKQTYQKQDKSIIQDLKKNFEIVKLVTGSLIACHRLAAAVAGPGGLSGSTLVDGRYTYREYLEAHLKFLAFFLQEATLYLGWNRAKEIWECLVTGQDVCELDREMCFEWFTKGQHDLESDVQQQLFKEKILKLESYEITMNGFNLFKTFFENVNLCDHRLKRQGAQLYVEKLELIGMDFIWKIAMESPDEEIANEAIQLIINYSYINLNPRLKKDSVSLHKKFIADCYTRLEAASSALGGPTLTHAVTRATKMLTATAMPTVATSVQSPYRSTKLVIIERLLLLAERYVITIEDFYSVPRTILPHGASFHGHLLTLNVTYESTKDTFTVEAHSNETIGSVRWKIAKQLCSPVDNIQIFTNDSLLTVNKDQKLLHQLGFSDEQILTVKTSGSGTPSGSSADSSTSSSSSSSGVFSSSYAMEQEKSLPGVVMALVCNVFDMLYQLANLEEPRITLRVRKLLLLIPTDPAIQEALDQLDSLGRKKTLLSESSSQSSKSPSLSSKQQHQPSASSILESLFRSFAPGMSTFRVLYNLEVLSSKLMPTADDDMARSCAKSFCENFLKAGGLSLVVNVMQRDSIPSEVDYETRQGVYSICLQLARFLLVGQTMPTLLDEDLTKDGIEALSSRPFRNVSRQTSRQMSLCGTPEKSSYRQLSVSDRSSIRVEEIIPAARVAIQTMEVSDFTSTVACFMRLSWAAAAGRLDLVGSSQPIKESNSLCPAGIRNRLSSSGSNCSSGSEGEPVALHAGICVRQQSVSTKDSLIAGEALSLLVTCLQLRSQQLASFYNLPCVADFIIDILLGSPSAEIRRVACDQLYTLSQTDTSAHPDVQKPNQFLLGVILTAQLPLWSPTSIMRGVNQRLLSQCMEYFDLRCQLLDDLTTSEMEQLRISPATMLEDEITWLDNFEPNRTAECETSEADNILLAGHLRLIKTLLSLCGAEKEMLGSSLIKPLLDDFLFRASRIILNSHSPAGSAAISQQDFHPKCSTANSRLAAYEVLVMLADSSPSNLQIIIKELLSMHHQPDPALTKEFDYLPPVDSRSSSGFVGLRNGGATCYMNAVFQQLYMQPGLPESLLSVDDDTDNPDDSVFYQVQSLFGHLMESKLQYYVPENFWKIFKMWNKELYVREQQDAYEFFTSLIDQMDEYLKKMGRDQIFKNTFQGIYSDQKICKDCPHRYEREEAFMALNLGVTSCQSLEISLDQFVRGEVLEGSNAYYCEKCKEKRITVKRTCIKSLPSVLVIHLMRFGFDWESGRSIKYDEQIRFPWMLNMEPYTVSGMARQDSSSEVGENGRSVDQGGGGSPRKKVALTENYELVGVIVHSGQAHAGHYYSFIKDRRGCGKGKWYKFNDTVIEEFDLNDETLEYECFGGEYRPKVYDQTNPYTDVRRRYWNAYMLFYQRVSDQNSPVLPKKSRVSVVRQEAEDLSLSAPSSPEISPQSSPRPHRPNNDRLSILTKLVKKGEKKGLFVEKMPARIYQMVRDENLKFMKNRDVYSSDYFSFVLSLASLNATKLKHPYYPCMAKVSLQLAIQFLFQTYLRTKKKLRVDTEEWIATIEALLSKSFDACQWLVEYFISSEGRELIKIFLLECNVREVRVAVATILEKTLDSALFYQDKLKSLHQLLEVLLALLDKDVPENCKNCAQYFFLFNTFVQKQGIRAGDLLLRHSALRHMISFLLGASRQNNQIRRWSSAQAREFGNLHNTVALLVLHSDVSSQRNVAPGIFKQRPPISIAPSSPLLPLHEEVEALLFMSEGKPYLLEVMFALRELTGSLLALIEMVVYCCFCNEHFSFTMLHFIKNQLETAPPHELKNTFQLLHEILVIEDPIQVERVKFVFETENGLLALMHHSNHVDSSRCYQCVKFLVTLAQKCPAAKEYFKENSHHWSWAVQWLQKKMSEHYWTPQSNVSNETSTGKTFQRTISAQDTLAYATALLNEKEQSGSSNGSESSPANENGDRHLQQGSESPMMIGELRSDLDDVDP

CC(=O)C1CCCCN1C(=O)CCl (stereo not given)
inactive: [1] -0.14 | [2] 0.0806 | [3] 0.0726 | [4] 0.106 | [5] -0.2
